Measured values reported in PubChem BioAssay AID1508622 (National Center for Advancing Translational Sciences (NCATS), 2021).
Active and inactive are the calls of the source. The call rests on the fitted dose curve; in most records, active means well fitted activation curve with a large enough effect; inconclusive means small, poorly fitted or top-dose-only effect; inactive means no such curve, though single readings can be large or run the other way.

Test: Confirmatory qHTS for Identification of Small Molecule Activators of Huntingtin-Antisense Promoter Activity
Conditions: HEK293 HTT-AS promoter firefly luciferase reporter, 24 h; series mostly up to 57.5 µM
Summary of the method: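 2,500 luciferase reporter HEK293 cells/well; 24 h culture; cpds up to 57.5 uM final, PTC124 50 uM ctrl; 24 h, 37C; Dual-Glo FLuc reagent, 10 min RT; lum. Norm.: vehicle 0%, zero RLU -100%.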
Potency means the concentration at half of the fitted maximal effect.

Potency, active:
CCN(Cc1ccccc1)C(=O)c1cc(-c2ccccc2)n[nH]1 0.953 µM
CC1CCN(C(=O)CN2c3ccc(Br)cc3-c3ccccc3S2(=O)=O)CC1 2.69 µM
CN(C)c1ccc(Nc2nc(N)n(C(=O)c3c(F)cccc3F)n2)cc1 30.1 µM
O=c1c(-c2ccc(O)cc2)coc2cc(O)ccc12 8.49 µM

Potency, inactive:
O=C(NCC(c1cccnc1)N1CCN(Cc2ccccc2)CC1)C(=O)Nc1ccc(Cl)cc1 (centres undefined)
COc1ccc(NC(=O)CSc2nc(-c3ccco3)cc(C(F)(F)F)n2)cc1OC
CCOc1ccc(OC(=O)c2c(-c3ccccc3Cl)noc2C)cc1
COc1ccc(-c2nc(CNS(=O)(=O)c3ccc(F)cc3)cs2)cc1
CCN(c1ncnc2c1cnn2-c1cc(Cl)ccc1C)C1CCCCC1
COc1ccc(OC)c(CCNC(=O)c2cnn(-c3ccc(C)cc3C)c2C2CCN(C(=O)OC(C)(C)C)CC2)c1
COc1ccccc1C(=O)Oc1c(Sc2ccccc2)c(C)nn1C(C)(C)C
CCOC(=O)C1CCCN(S(=O)(=O)c2ccc3c(c2)CCCN3C(C)=O)C1 (centres undefined)
COc1ccc(OC2CCN(S(=O)(=O)c3ccc(OC)cc3)CC2)cc1
Cc1noc(/C=C/c2ccccc2F)c1S(=O)(=O)N1CCC(C(=O)Nc2ccc(C#N)cc2)CC1
CC(C)Cc1ccc(S(=O)(=O)Nc2ccc3[nH]c(=O)[nH]c3c2)cc1
CCN(CC)S(=O)(=O)c1ccc2c(c1)N(CC(=O)N1CCN(c3cccc(C(F)(F)F)c3)CC1)C(=O)CO2
CC(C)OCc1cc(CN2CCN(c3cccc(C(F)(F)F)c3)CC2)c(O)c2ncccc12
CCN(CC)CCNC(=O)c1c(C)[nH]c(C=C2C(=O)Nc3ccc(F)cc32)c1C
CCc1ccc2oc(C(=O)NCCc3ccc(OC)c(OC)c3)cc(=O)c2c1
CC(=O)c1ccc(N2CCN(c3ncnc4c3cnn4-c3cc(Cl)ccc3C)CC2)cc1
COc1ccc2sc(N(Cc3cccnc3)C(=O)c3cccs3)nc2c1
CCCCOc1ccc(CNC(=O)Cc2ccc(NC(=O)N3CCSc4ncccc43)cc2)cc1
Cc1cccc(N2CCN(S(=O)(=O)c3ccc4c(c3)CCCN4C(=O)C3CCC3)CC2)c1C
Cc1oc(-c2ccc(Cl)cc2)nc1CN1CCCC(C(=O)NCCc2ccccc2)C1 (centres undefined)
CCCCC(CC)CNC(=O)Cc1ccc(-n2c(=O)[nH]c3ccccc3c2=O)cc1 (centres undefined)
CC1CCN(C(=O)CSc2nnc(NC(=O)Nc3ccccc3)s2)CC1
Cc1ccc(CN2CCCn3nc(C(=O)NCc4cc(C)ccc4C)cc3C2=O)cc1
COc1ccc(Cn2c(SCc3ccc(C(=O)NC4CCCC4)cc3)nc3ccncc32)cc1
Cc1ccc(NS(=O)(=O)c2ccc(-c3cnc(C4CC4)o3)cc2)cc1N(C)C
CCc1c(C)sc2c1CCN(Cc1ccccc1F)C2c1ccccc1 (centres undefined)
Cc1cccc(OCC(=O)Nc2ccc3c(c2)N(C)C(=O)c2ccccc2S3)c1
Cc1ccc(C)c(N2CCN(C(=O)C3CCN(c4nc(-c5ccc(C(C)C)cc5)no4)CC3)CC2)c1
CCOc1ccc(CCNC(=O)c2cc3c(-c4cccc(OC)c4)nn(C)c3s2)cc1OCC
CCc1ccc(NC(=O)CSc2nc(=O)n(Cc3cccnc3)c3c2CCC3)cc1
CCc1ccc(NC(=O)c2ccc(F)c(S(=O)(=O)N3CCC(C)CC3)c2)cc1
COc1ccc2sc(N(Cc3cccnc3)C(=O)c3ccc4c(c3)OCCO4)nc2c1
COC(=O)[C@]12CCC(C)(C)C[C@@H]1[C@@H]1C(=O)C=C3[C@@]4(C)C=C(C#N)C(=O)C(C)(C)[C@@H]4CC[C@@]3(C)[C@]1(C)CC2
CCC(C(=O)NCCc1ccc(SC)cc1)n1nc(C)c2c(C)n(-c3ccc(C)cc3)nc2c1=O (centres undefined)
Clc1ccc(N2CCN(c3ncnc4c3nc3n4CCCC3)CC2)cc1
